High-throughput results as filed in PubChem BioAssay.
Sampled rows, rich in hits. Any-hit rate of the full collection: about 12%.
Sfp inh: inhibitors of Bacillus subtilis Sfp phosphopantetheinyl transferase | Q9F4F7 | AID 1490 | Biochemical Sfp PPTase activity, qHTS | 310,000 tested, 3.5% active | Potency, µM, for the others: largest response in the series, negative = inhibition, usual class: inhibitors;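 note: the enzyme is Sfp with the accession as filed and its product quenches rhodamine fluorescence; 0% = enzyme reaction without inhibitor and -100% = no enzyme wells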
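Sfp 15 nM + cpd, 15 min RT; start w/ rhodamine-CoA 5 uM, BHQ-2-YbbR 12.5 uM (final); 50 mM Hepes pH 7.6, 10 mM MgCl2, 0.01% NP-40, 0.01% BSA; read 525/598 nm at 0 and 30 min.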
L3MBTL1 block: blocks human L3MBTL1; AlphaScreen L3MBTL1–H3K9me1 peptide binding; Potency, µM (titrated, usually from 57.1 µM), for inactives: at the highest dose activity, negative = inhibition, most hits filed as inhibitors; 230,000 tested, 0.66% active; note: % is set by controls: 0 for no effect and ±100 for the full control effect; nearly all actives have a fitted effect of over 60% in size
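L3MBTL1 (50 nM) pre-complexed 30 min with biotinylated H3(1-15)K9me1 peptide (75 nM), then compounds added for 30 min at room temperature; AlphaScreen streptavidin donor/nickel chelate acceptor beads (10 ug/mL final) read after 30 min dark incubation.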
G9a inh: blocks human histone lysine methyltransferase G9a. Q96KQ7. G9a H3K9 monomethylation, AlphaScreen, 2 h. Potency, µM (top dose mostly 102 µM), without a hit: at the top dose activity, negative = inhibition, most hits filed as inhibitors. 350,000 tested, 8.8% active. AID 504332; note: % is set by controls: 0 for no effect and ±100 for the full control effect; nearly all actives have a fitted effect of over 75% in size
Target sequence (Q96KQ7 913-1193 limits assumed): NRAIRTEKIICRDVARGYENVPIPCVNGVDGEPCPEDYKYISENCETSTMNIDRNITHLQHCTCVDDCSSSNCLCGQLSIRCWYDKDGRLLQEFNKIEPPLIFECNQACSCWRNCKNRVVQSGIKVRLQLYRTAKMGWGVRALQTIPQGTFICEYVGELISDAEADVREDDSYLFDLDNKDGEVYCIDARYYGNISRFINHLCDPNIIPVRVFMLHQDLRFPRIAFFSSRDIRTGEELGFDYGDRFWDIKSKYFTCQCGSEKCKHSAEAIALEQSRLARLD
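Methyltransferase reactions run at room temperature for 2 h (20 nM enzyme, 500 nM biotin-H3K9 peptide, 20 uM SAM) after a 15 min compound preincubation; product detected by AlphaScreen beads and anti-H3K9me1 antibody.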
JMJD2A Tudor inh: inhibitors of human JMJD2A Tudor domain | 390,000 tested, 4.4% active | O75164 | AID 504339 | AlphaScreen JMJD2A-Tudor / H3K4me3 peptide binding | Potency, µM (titrated, usually from 114 µM), for the others: top-dose activity change, negative = inhibition, actives largely listed as inhibitors; note: % is set by controls: 0 for no effect and ±100 for the full control effect; nearly all actives have a fitted effect of over 50% in size
BAZ2B inh: BAZ2B (human) inhibition. AlphaScreen BAZ2B-H3K14Ac peptide displacement. 360,000 tested, 4.4% active. AID 504333. Potency, µM (top dose mostly 114 µM), for the others: top-dose activity change, negative = inhibition, hits mostly inhibitors; note: % is set by controls: 0 for no effect and ±100 for the full control effect; nearly all actives have a fitted effect of over 60% in size
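Protein-peptide AlphaScreen: BAZ2B 50 nM, b-H3K14Ac 50 nM, 1x PBS pH 7.4 + 0.01% Tween-20. Preincubation 30 min RT; cpd 30 min RT (top 110 uM); beads 20 min RT, light-protected.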
HP1b chromo inh: HP1-beta chromodomain-methylated histone interaction inhibition; P83916; AlphaScreen HP1-beta / biotin-H3K9me3 peptide binding; Potency, µM (series often up to 114 µM), for inactives: at the top dose activity change, negative = inhibition, actives largely listed as inhibitors; 390,000 tested, 0.56% active; AID 540317; note: nearly all actives have a fitted effect of over 70% in size
Target sequence (P83916 whole entry, looked up): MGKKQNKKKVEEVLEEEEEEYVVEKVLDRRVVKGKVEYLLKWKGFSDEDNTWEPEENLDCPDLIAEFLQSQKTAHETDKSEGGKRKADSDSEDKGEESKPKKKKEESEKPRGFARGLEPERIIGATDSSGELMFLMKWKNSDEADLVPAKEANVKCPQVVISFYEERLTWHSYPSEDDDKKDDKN
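Compound inhibition of the preformed complex between 50 nM HP1-beta and 50 nM biotinylated H3K9me3 peptide was read by AlphaScreen. Buffer was PBS pH 7.4 with 0.01% Tween-20. Incubations ran 30 min at room temperature, with 10 ug/mL donor/acceptor beads.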
Active calls of the source: *; ? = inconclusive; . = not tested or not shown; [ ] = another dose, or the depositor's remark. Calls come from the whole dose curve; as a rule, active = well fitted curve in the direction sought with a large enough effect; inconclusive = small, poorly fitted or top-dose-only effect, or another doubt; inactive = no such curve, though single readings can be large; an effect the other way counts as inactive or inconclusive. Potency is the fitted concentration of half-maximal effect.

SMILES	Sfp inh	L3MBTL1 block	G9a inh	JMJD2A Tudor inh	BAZ2B inh	HP1b chromo inh
OCCNc1nc(N2CCN(c3ccccc3)CC2)nc2ccccc12	2.6%	.	79.4µM*	-24.6%	-33.4%	20.2%
C=CCO/N=C/C1C(=O)CC(C)(C)CC1=O	?	7.5%	35.5µM*	10µM*	?	0.8%
Cc1nnc(N2C(=O)C(O)=C(C(=O)c3ccco3)C2c2ccc(F)cc2)s1 (stereo not drawn)	-12.2%	3.7%	?	56.2µM*	3.6%	33.6%
c1ccc(-c2cc3n(c2)CCc2ccccc2-3)cc1	9.1%	-2.3%	3.16µM*	?	-33.2%	-16.0%
CCc1cccc(C)c1NC(=O)Cn1ccn(Cc2ccc(Cl)cc2)c(=O)c1=O	.	.	-4.1%[59 µM]	-20.1%	-1.2%	-0.5%
Cc1ccc(-c2nc3c4ccccc4ccn3c2CN2CCCCC2)cc1	-18.3%	-4.0%	?	?	50.1µM*	1.7%
COc1ccc(CC(=O)Nc2nccs2)cc1S(=O)(=O)N1CCOCC1	.	2.4%	.	-2.3%	.	17.0%
COc1ccc2c(c1)O[C@@]1(CCCC[C@@H]1C)CC2=O	.	11.2%	-5.1%[12.7 µM]	-6.2%	-4.5%	27.5%
CCCCn1c(-c2ccccc2)cnc1SCC(=O)NCCc1ccc(OC)c(OC)c1	5.5%	-18.1%	?	56.2µM*	44.7µM*	?
NNC(=O)c1cc(-c2cccs2)nc2ccccc12	9.6%	0.2%	9.1%	-16.3%	-15.0%	56.1%
Cc1ccc(S(=O)(=O)NNC(=S)NCC2CCCO2)cc1 (stereo not drawn)	-15.4%	.	25.1µM*	-13.8%	-15.1%	-15.6%
CCS(=O)(=O)N1CCc2cc(C(=O)N3CCN(c4ccccc4)CC3)ccc21	.	.	-35.0%[59 µM]	3.3%	4.1%	50.6%
COc1cccc(-c2ncc3ccccc3c2COC(=O)c2ccc(F)cc2)c1	.	0.1%	9.4%[0.501 µM]	-8.5%	15.2%	32.1%
O=C(NNc1ccccc1C(F)(F)F)c1sccc1Br	-4.9%	2.0%	17.8µM*	-13.3%	-12.0%	51.5%
COCC(=O)Nc1ccc(Nc2ccccc2)cc1	70.8µM*	-12.9%[11.4 µM]	?	-23.7%	39.8µM*	-7.4%
Cc1ccc(Cl)cc1NC(=O)C1CCCN1S(=O)(=O)c1ccc(-c2ccc(=O)[nH]n2)s1 (stereo not drawn)	-14.6%	.	-1.7%	-15.9%	0.0%	29.5%
c1cn(CCCNC2CCCCCCC2)cn1	.	.	.	39.8µM*	.	?
Cc1ccc(N2C(=O)CC(Sc3cccs3)C2=O)cc1 (stereo not drawn)	-8.5%	-0.2%	35.5µM*	-4.7%	2.8%	47.1%
CCC(C)NC(=O)c1ccccc1NC(=O)CN1C(=O)c2cccc3cccc1c23 (stereo not drawn)	.	.	25.7%[59 µM]	22.3%	5.5%	65.6%
OCC1(Cc2ccccc2)CCN(Cc2ccccn2)CC1	15.0%	3.4%	.	-2.9%	-0.4%	45.5%
Cc1ccc(NC(=O)C2CCN(S(=O)(=O)c3cc([N+](=O)[O-])ccc3Cl)CC2)nc1	.	-8.3%	.	44.7µM*	.	-16.7%
CCN1CCN(C(=O)c2cc(-c3ccco3)nc3ccccc23)CC1	.	?	?	-35.2%	70.8µM*	-3.5%
O=C(Nc1ccc(Cl)cc1)c1ccc2c(c1)S(=O)(=O)c1ccccc1C2=O	.	.	.	-5.0%	.	42.6%
N#Cc1cc2nc(O)c(O)nc2cc1[N+](=O)[O-]	14.2%	-7.7%	1.3%[59 µM]	79.4µM*	6.0%	-18.9%
CN[C@H]1[C@@H](O[C@@H]2[C@H](O[C@@H]3[C@@H](O)[C@@H](O)[C@@H](N=C(N)N)[C@@H](O)[C@@H]3N=C(N)N)O[C@H](C)[C@@]2(O)C=O)O[C@@H](CO)[C@@H](O)[C@H]1O	-10.5%	.	-1.3%[21.5 µM]	.	.	.
SMILES	Sfp inh	L3MBTL1 block	G9a inh	JMJD2A Tudor inh	BAZ2B inh	HP1b chromo inh
Cc1cccc(N=Nc2cn[nH]c2-c2ccco2)c1	-6.9%	?	?	-10.5%[11.4 µM]	20µM*	?
Cc1cccc(C)c1Nc1c(-c2ccccc2Cl)nc2cnccn12	.	.	2.5%[59 µM]	11.3%	15.6%	79.1%
O=C(N/N=C/c1cn(Cc2ccccc2)c2ccccc12)c1cc(O)cc(O)c1	-7.0%	.	79.4µM*	?	50.1µM*	-18.0%
CC(=N)C1=C(O)CC(c2ccccc2)CC1=O (stereo not drawn)	18.7%	.	18.5%	-6.2%	-1.4%	28.1%
O=C(COC(=O)c1ccc(Br)o1)Nc1nc2ccccc2s1	13.6%	-6.9%	-36.5%[59 µM]	-26.9%	-6.0%	?
COc1cc(-c2cc(=O)c3c(O)c(OC)c(OC)c(O)c3o2)ccc1O	5.01µM*	?	-1.5%[12.7 µM]	-34.7%	?	4.4%
N#C/C(=C\c1ccc(N2CCCCC2)o1)C(N)=O	-5.3%	-15.7%	28.2µM*	-15.3%	28.2µM*	8.0%
O=C(O)[C@@H](O)[C@@H](O)[C@@H](O)[C@@H](O)C(=O)O (tested in a mixture with another compound)	9.5%	.	10.0%[21.5 µM]	.	.	.
CCOc1ccc(OCC(=O)Nc2ccc(S(=O)(=O)Nc3cc(C)nc(C)n3)cc2)cc1	9.1%	30.3%[11.4 µM]	14.1µM*	-27.8%	-6.0%	2.7%
COc1cc(-c2nnc(SC/C=C/c3ccccc3)n2N)cc(OC)c1OC	10.8%	-7.0%	-2.1%[12.7 µM]	-2.1%	-3.4%	11.9%
CCN(CC)CCNC(=O)c1ccc(Cn2c(=O)c3cccn3c3cccnc32)cc1	.	.	0.9%[59 µM]	-4.8%	-20.4%	30.2%
CN(C(=O)c1cccc(Br)c1)C1CCS(=O)(=O)C1 (stereo not drawn)	.	-2.1%	3.9%	-0.3%	10.7%	22.9%
CCS(=O)(=O)NC(C)C(c1cccs1)N1CCN(c2ccc(OC)cc2)CC1 (stereo not drawn)	0.2%	.	14.1µM*	-30.6%	.	-16.6%
O=C(c1cccc(F)c1)N1CCC2(CCCN(c3ccncc3)C2)CC1	11.1%	.	0.4%[12.7 µM]	.	.	.
COCc1cc(Sc2ccc(Cl)cc2)nc(C)n1	17.3%	12.0%	2.8%	11.7%	2.6%	52.9%
N#CCN(CC#N)C(=O)C1c2ccccc2Oc2ccccc21	9.3%	.	.	39.8µM*	-6.5%	14.4%
O=C(/C=C/c1ccco1)NC(=S)Nc1cc(-c2nc3ccccc3s2)ccc1Cl	?	?	0.7%[59 µM]	?	6.5%	7.5%
COc1cc(NC(=O)Cn2cnc3c(NCc4ccccc4)ncnc32)cc(OC)c1OC	.	-11.2%	.	-13.7%	.	43.0%
COc1cc(C(=O)Nc2nnc(SCC(=O)NCC3CCCO3)s2)cc(OC)c1OC (stereo not drawn)	9.8%	.	70.8µM*	-8.3%	?	42.0%
COC(=O)c1nnc(C(=O)N(C)Cc2ccccc2)c2[nH]c3ccccc3c12	5.4%	.	.	.	.	.
Cc1ccc(-c2cc(C(F)F)n3ncc(C(=O)N4CCCc5ccccc54)c3n2)cc1	1.3%	-1.7%	-6.9%[59 µM]	-3.1%	12.5%	51.5%
